PNC assembly inh = inhibitors of perinucleolar compartment assembly; PC3M PTB-GFP, PNC prevalence imaging, 16 h; stronger effect = lower value; activity change (PNC), negative = inhibition, % at 10 µM; actives 3.1% (n = 140,000);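 active = readout at or below -70, meaning at least 70% loss of cells showing the perinucleolar compartment, a nuclear body marking cancer cells; inconclusive = readout between -30 and a set limit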;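 note: plate controls were DMSO wells for no effect and camptothecin positive control wells for full effect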
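Compounds are pinned in duplicate onto adhered PC3M cells stably expressing GFP-tagged PTB and incubated 16 h at 37 C. Cells are then fixed, nuclei stained with Hoechst, and PNC-positive cells counted.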
CBFb RUNX1 block = CBF-beta/RUNX1 interaction disruption; Q01196+Q13951; AlphaScreen CBFb-His/RUNX1-biotin binding, biochemical; Potency, µM (top dose mostly 59.8 µM), for inactives: at the highest dose activity, negative = inhibition, hits mostly inhibitors; 230,000 tested, under 10 active; AID 1477; note: % of control where 0% means no effect
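Compounds were screened at multiple concentrations against a preformed CBF-beta(His)/RUNX1(biotin) complex (30 nM of each) for 15 min at room temperature, followed by 90 min with nickel and streptavidin beads and AlphaScreen reading.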
HPGD block = HPGD (human) dehydrogenase inhibition | Potency, µM, for inactives: at the highest dose activity change, negative = inhibition, most hits filed as inhibitors | actives 4.3% (n = 150,000) | AID 894 | purified HPGD, NADH fluorescence kinetic, PGE2 substrate; active = well fitted inhibition curve with a large enough effect, not every such curve was filed as active; inconclusive = small, poorly fitted or top-dose-only effect, or another doubt; inactive = no such curve, though single readings can be large or run the other way; note: potency is the fitted concentration of half-maximal effect; % is set by controls: 0 for no effect and ±100 for the full control effect
Target sequence (P15428 whole entry, looked up): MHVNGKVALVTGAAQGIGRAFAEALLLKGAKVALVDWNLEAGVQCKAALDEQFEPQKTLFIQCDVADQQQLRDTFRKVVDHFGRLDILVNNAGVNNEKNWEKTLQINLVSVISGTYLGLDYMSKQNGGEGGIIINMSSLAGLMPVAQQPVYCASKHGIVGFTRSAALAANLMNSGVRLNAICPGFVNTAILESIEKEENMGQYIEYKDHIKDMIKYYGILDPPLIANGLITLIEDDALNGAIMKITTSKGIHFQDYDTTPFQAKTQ
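20 nM HPGD preincubated 15 min at room temperature with compound in 50 mM Tris-HCl pH 8, 0.01% Tween 20. Started with 1 mM NAD+ and 30 uM prostaglandin E2; NADH fluorescence (360/450 nm) read 5 times over 30-s intervals, last minus first.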
ALDH1A1 inh = ALDH1A1 (human) enzyme inhibition | actives 7.3% (n = 220,000) | AID 1030 | Purified ALDH1A1, NADH fluorescence, propionaldehyde substrate | Potency, µM (series often up to 75.3 µM), for the others: at the top dose activity, negative = inhibition, most hits filed as inhibitors | P00352; active = well fitted inhibition curve with a large enough effect, not every such curve was filed as active; inconclusive = small, poorly fitted or top-dose-only effect, or another doubt; inactive = no such curve, though single readings can be large or run the other way;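 note: potency is the fitted concentration of half-maximal effect; plate controls were no enzyme wells and a reference inhibitor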
Target sequence (P00352 whole entry, looked up): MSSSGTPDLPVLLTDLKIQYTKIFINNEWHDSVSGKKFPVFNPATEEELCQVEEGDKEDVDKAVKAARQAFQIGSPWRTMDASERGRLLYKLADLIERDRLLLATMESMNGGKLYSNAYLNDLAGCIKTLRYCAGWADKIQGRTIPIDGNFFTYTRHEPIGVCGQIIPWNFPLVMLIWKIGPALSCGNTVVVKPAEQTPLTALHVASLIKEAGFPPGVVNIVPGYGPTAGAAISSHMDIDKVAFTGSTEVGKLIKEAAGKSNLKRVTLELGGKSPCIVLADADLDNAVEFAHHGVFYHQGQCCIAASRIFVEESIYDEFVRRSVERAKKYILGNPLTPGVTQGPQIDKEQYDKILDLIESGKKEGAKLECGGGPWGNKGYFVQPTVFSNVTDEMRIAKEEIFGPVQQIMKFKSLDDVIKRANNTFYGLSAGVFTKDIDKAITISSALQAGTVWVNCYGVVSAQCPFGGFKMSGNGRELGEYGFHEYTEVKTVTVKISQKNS
HTT aggregate = inhibitors of mutant huntingtin aggregate formation in PC12 cells; PC12 HttQ103-GFP aggregates, Acumen cytometry, 40 h; Potency, µM (series often up to 46.1 µM), without a hit: at the highest dose activity change, negative = inhibition, usual class: inhibitors; actives 1.1% (n = 220,000); note: potency is the fitted concentration of half-maximal effect; % is set by controls: 0 for no effect and ±100 for the full control effect; nearly all actives have a fitted effect of over 60% in size
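PC12 cells with ecdysone-inducible HTT exon1 Q103-GFP, induced by 100 nM tebufenozide, given compounds in a concentration series. GFP aggregates (1–25 um, 6 SD above background) counted in lysates by laser-scanning cytometry, 488 nm excitation.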
HTT ATP protect = Huntington cell model cytoprotection by ATP luminescence. PC12 HTT-Q103 induced, cytoprotection, ATP luminescence, 40 h. Potency, µM (series often up to 56.4 µM), for inactives: cytoprotection (ATP increase), actives largely listed as activators. actives 0.14% (n = 230,000). AID 1471; note: potency is the fitted concentration of half-maximal effect; % of control where 0% means no effect; nearly all actives have a fitted effect of over 45% in size
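Rat PC12, Q103 Htt exon1-GFP fusion, ecdysone promoter; tebufenozide inducer 100 nM final; compound titration; qHTS, 1500 cells/well; ATPlite luminescent read.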
An asterisk follows results filed as active; [ ] = another dose, or the depositor's remark. A selection: hits, their analogues and other compounds. The true share with any hit is near 11%. Unless noted, calls come from the whole dose curve; as a rule, active = well fitted curve in the direction sought with a large enough effect; inconclusive = small, poorly fitted or top-dose-only effect, or another doubt; inactive = no such curve, though single readings can be large; an effect the other way counts as inactive or inconclusive.

How did CCCC(=O)Nc1cc(S(=O)(=O)N(CC)CC)ccc1Cl do in these assays?
PNC assembly inh: -19; CBFb RUNX1 block: 2%; HPGD block: -24%; ALDH1A1 inh: 13µM*; HTT aggregate: 17%; HTT ATP protect: 41%[0.074 µM]

Results for COc1cccc(NC(=O)c2ccc3c(c2)N(CC(=O)N2CCCCC2)C(=O)C(C)(C)O3)c1 ?
PNC assembly inh: 19; CBFb RUNX1 block: -1%; HPGD block: -6%; ALDH1A1 inh: -4%; HTT aggregate: -15%; HTT ATP protect: -27%[10 µM]

What do the screens show for `CCC(CC)C(=O)Nc1cccc(C(=O)NCCc2ccc(S(N)(=O)=O)cc2)c1`?
PNC assembly inh: -101*; CBFb RUNX1 block: 8%; HPGD block: -7%; ALDH1A1 inh: 5%; HTT aggregate: -15%; HTT ATP protect: -5%[10 µM]

How did CCOC(=O)C1CCN(c2c(NCc3ccc(C(=O)NC4CCCC4)cc3)c(=O)c2=O)CC1 do in these assays?
PNC assembly inh: -13; CBFb RUNX1 block: -2%; HPGD block: 2µM*; ALDH1A1 inh: -10%; HTT aggregate: inconclusive; HTT ATP protect: 7%[10 µM]

Results for Cc1nc2ccc(NS(=O)(=O)c3c(C)c(C)cc(C)c3C)cc2s1 ?
PNC assembly inh: 3; CBFb RUNX1 block: 0%; HPGD block: -11%; ALDH1A1 inh: -15%; HTT aggregate: 13µM*; HTT ATP protect: -67%

How did NC(Cc1c[nH]c2ccccc12)C(=O)O (stereo not drawn) do in these assays?
CBFb RUNX1 block: 7%; HPGD block: -12%; ALDH1A1 inh: -13%

How did Cc1ccc(-n2ncc(Br)c(Br)c2=O)cc1 do in these assays?
CBFb RUNX1 block: 4%; ALDH1A1 inh: 3.2µM*; HTT ATP protect: -97%[10 µM]

How did COc1ccc(C(=O)N2CCN(c3ncnc4c(-c5ccccc5)nsc34)CC2)cc1 do in these assays?
PNC assembly inh: -27; CBFb RUNX1 block: 7%; HPGD block: inconclusive; ALDH1A1 inh: 2.8µM*; HTT aggregate: -8%; HTT ATP protect: 17%[10 µM]

How did O=Nc1ccc2oc(=O)ccc2c1 do in these assays?
CBFb RUNX1 block: -5%; HPGD block: 16µM*; ALDH1A1 inh: 0.13µM*; HTT ATP protect: -14%[1.9 µM]

How did C=CCC(C)(O)c1ccccc1 (stereo not drawn) do in these assays?
CBFb RUNX1 block: -4%; HPGD block: -14%; ALDH1A1 inh: 4%

What do the screens show for `COC(=O)NC(c1ccccc1)c1c[nH]c2ccc(OC)cc12` (stereo not drawn)?
CBFb RUNX1 block: 7%; HPGD block: -10%; ALDH1A1 inh: 2%; HTT ATP protect: inconclusive

How did Cc1ccc2cc(CN(C(=O)c3ccco3)c3ccccc3C)c(=O)[nH]c2c1 do in these assays?
PNC assembly inh: 44; CBFb RUNX1 block: 1%; HPGD block: -24%; ALDH1A1 inh: 4.5µM*; HTT aggregate: -28%; HTT ATP protect: -4%

What do the screens show for `C=C(C)c1cccc(C(C)(C)NC(=O)Nc2ccc3[nH]c(=O)[nH]c3c2)c1`?
PNC assembly inh: inconclusive; CBFb RUNX1 block: -6%; HPGD block: -14%; ALDH1A1 inh: -3%; HTT aggregate: 8%; HTT ATP protect: 4%

Results for CC1CC[C@]2(CO)CC[C@]3(C)C(=CCC4[C@@]5(C)CCC(O)C(C)(C)C5CC[C@@]43C)C2C1C (stereo partly drawn) ?
CBFb RUNX1 block: 12%; HPGD block: -12%; ALDH1A1 inh: 3%; HTT ATP protect: -20%

What do the screens show for `CC(=O)NC(Cc1cccc(F)c1)C(=O)NC1CCN(C(=O)c2ccc(C)cc2)CC1` (stereo not drawn)?
CBFb RUNX1 block: 2%; ALDH1A1 inh: 14µM*; HTT aggregate: 4%[9.22 µM]; HTT ATP protect: 15%[10 µM]

What do the screens show for `O=C(Nc1nnc(CSCc2ccc(F)cc2)s1)c1ccc([N+](=O)[O-])cc1`?
PNC assembly inh: -96*; CBFb RUNX1 block: 5%; HPGD block: inconclusive; ALDH1A1 inh: inconclusive; HTT aggregate: -14%; HTT ATP protect: -11%[10 µM]

What do the screens show for `CCCCC(NC(=O)c1ccccc1)C(=O)OCC(=O)N1c2ccccc2Sc2ccccc21` (stereo not drawn)?
PNC assembly inh: 52; CBFb RUNX1 block: -2%; HPGD block: -16%; ALDH1A1 inh: 40µM*; HTT aggregate: -5%; HTT ATP protect: -95%

How did CC1CN=C(N(C(=O)Nc2ccccc2)c2ccc(F)cc2)S1 (stereo not drawn) do in these assays?
PNC assembly inh: -26; CBFb RUNX1 block: 2%; HPGD block: 10µM*; ALDH1A1 inh: -6%; HTT aggregate: -8%; HTT ATP protect: -9%

How did CC(C)CSc1ncc(-c2cccc(C(F)(F)F)c2)cn1 do in these assays?
PNC assembly inh: 47; CBFb RUNX1 block: 0%; HPGD block: -14%; ALDH1A1 inh: 22µM*; HTT aggregate: -4%; HTT ATP protect: 5%

Results for O=Nc1ccc(NO)cc1 ?
CBFb RUNX1 block: 11%[21.7 µM]; HPGD block: -25%; ALDH1A1 inh: 10µM*; HTT ATP protect: inconclusive

How did Cc1ncc([N+](=O)[O-])n1CC(C)O (stereo not drawn) do in these assays?
PNC assembly inh: 4; CBFb RUNX1 block: 16%; HPGD block: -2%; ALDH1A1 inh: 4%; HTT aggregate: -15%; HTT ATP protect: inconclusive

Results for CN(Cc1cccs1)S(=O)(=O)c1cccs1 ?
PNC assembly inh: inconclusive; CBFb RUNX1 block: -7%; HPGD block: 28µM*; ALDH1A1 inh: inconclusive; HTT aggregate: 8%; HTT ATP protect: -7%[10 µM]

Results for COc1cc(CN2CCCC(C(=O)c3ccc4c5c(cccc35)CC4)C2)cc(OC)c1O (stereo not drawn) ?
CBFb RUNX1 block: -20%; ALDH1A1 inh: inconclusive; HTT aggregate: -3%[9.22 µM]; HTT ATP protect: 15%[10 µM]

Results for c1ccc(-c2csc3ncnc(NCC4COc5ccccc5O4)c23)cc1 (stereo not drawn) ?
PNC assembly inh: -23; CBFb RUNX1 block: 1%; HPGD block: -13%; ALDH1A1 inh: inconclusive; HTT aggregate: 8.9µM*; HTT ATP protect: 17%[10 µM]

Results for O=C1/C(=C/Nc2ccc3c(c2)OCO3)CCc2ccccc21 ?
PNC assembly inh: 7; CBFb RUNX1 block: -6%; HPGD block: 25µM*; ALDH1A1 inh: 10µM*; HTT aggregate: inconclusive; HTT ATP protect: -52%

Results for CCCCC[C@H](O)/C=C/[C@@H]1[C@@H](C/C=C\CCCC(=O)O)[C@@H](O)C[C@@H]1O ?
CBFb RUNX1 block: 13%; HPGD block: -16%; ALDH1A1 inh: inconclusive; HTT ATP protect: -11%

Results for CC1CCN(c2c(NCC3CCC(C(=O)N4CCc5ccccc5C4)CC3)c(=O)c2=O)CC1 (stereo not drawn) ?
PNC assembly inh: 25; CBFb RUNX1 block: 4%; HPGD block: 2.5µM*; ALDH1A1 inh: -2%; HTT aggregate: 8%; HTT ATP protect: -21%

How did Cc1cc(C)cc(NC(=O)Cn2cc3c(n2)CCCCC3)c1 do in these assays?
PNC assembly inh: -17; CBFb RUNX1 block: -4%; HPGD block: 20µM*; ALDH1A1 inh: -8%; HTT aggregate: 5%; HTT ATP protect: 11%

Bioassay records (PubChem BioAssay)
